Measurements from PubChem BioAssay AID588675 (Johns Hopkins Ion Channel Center, 2011).
In all, about 310,000 compounds went through this assay and about 1,900 (0.61%) were called active.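 The calls were made as follows: active = plate-corrected calcium response at least 3 library SD above typical, normal starting fluorescence, not activating the receptor alone; inactive = the rest.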 The list comes from a sample in which actives are over-represented; it also holds similar structures and randomly drawn compounds.

Target: Mas-related G-protein coupled receptor member X1 (Homo sapiens) (UniProt Q96LB2)
Sequence (Q96LB2 whole entry, looked up): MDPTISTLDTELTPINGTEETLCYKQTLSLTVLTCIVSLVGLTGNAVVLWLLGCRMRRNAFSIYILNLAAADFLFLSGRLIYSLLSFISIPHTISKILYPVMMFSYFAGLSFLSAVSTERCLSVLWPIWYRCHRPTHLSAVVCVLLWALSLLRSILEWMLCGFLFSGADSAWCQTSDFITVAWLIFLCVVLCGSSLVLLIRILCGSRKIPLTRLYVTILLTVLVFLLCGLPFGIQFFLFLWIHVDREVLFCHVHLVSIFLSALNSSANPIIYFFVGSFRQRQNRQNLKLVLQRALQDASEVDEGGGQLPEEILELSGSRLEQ
Test: allosteric enhancers of human MrgX1 signaling – HEK293 cells, Fluo-4 calcium flux, primary screen (AID 588675);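 also: compound read alongside a low EC10 to EC30 dose of BAM8-22 agonist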;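 as to B-score: peak minus trough fluorescence over baseline measured at the second addition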
Details: MrgX1-HEK293, Fluo-4 calcium flux, FDSS, at 10 µM; stronger effect = higher value

Compound | B-score
CN(C)C(=O)Oc1ccc2c(c1)O/C(=C\c1ccccc1)C2=O | inactive
CC1CCCCN1Cc1cccnc1 (stereo not given) | inactive
O=C(COC(=O)c1ccccc1)Nc1ccc(Cl)cc1C(=O)c1ccccc1 | inactive
CC[C@H]1CC2CN3CCc4c([nH]c5ccccc45)C(C(=O)OC)(C2)C13 (stereo not given in full) | 13 (active)
CCOc1cccc(=NC2CCCCC2)c2c(C)[nH]c(C)c12 | inactive
CCOC(=O)CC1=C(C(=O)OCC)C2(C(=O)N1)C(C(=O)OC)=C(N)Oc1ccccc12 (stereo not given) | inactive
Cc1nc2ccccn2c1P(=S)(N1CCCCC1)N1CCCCC1 | 13.5 (active)
COc1ccc(S(=O)(=O)NCc2ccc(C(=O)N3CCC4(CC3)OCCO4)cc2)cc1 | inactive
COC(=O)CN1C(=O)C2(C(C(=O)OC)=C(N)Oc3ccccc32)C2=C1CC(C)(C)CC2=O (stereo not given) | inactive
O=Cc1cn(Cc2ccc(F)cc2Cl)c2ccccc12 | inactive
CN1CCc2cc3c(cc2[C@H]1[C@@H]1OC(=O)c2c1ccc1c2OCO1)OCO3 | inactive
CN(C)C(=O)Oc1ccc(OCc2cccc[n+]2C)cc1 | inactive
Cc1ccc(-c2nn(CCC#N)cc2C(=O)O)cc1C | inactive
c1ccc(CC2CCCCN2)cc1 (stereo not given) | inactive
C=CCN1C(=O)C2(C(C(=O)OCC)=C(N)Oc3c2c(=O)oc2ccccc32)c2ccccc21 (stereo not given) | 27.7 (active)
